According to PubChem BioAssay (NCATS):
Several values for one entry are separate records, joined by “and”; a condition that tells them apart may be missing. Identical values can stand only once. Records with an inconclusive call do not appear. A call without a number means that no potency is given here. Activity calls are given as the source filed them. Unless noted, calls follow the shape of the dose curve; as a rule, active = well fitted curve in the direction sought with a large enough effect; inconclusive = small, poorly fitted or top-dose-only effect, or another doubt; inactive = no such curve, though single readings can be large; an effect the other way counts as inactive or inconclusive.

How the values were obtained:
[1] = molecular target: D(1A) dopamine receptor (Homo sapiens) (UniProt P21728); assay: HTS Assay for Allosteric Agonists of the Human D1 Dopamine Receptor: Primary Screen for Antagonists (AID 488983); conditions: D1 receptor cell assay, antagonist mode, qHTS titration; series mostly up to 41.8 µM;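 also: calcium flux response to an EC80 dopamine challenge measured with no-wash dye; nearly all actives have a fitted effect of over 65% in size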; also: potency is read from the fitted curve at half-maximal effect
D(1A) dopamine receptor (Homo sapiens), sequence (P21728 whole entry, looked up): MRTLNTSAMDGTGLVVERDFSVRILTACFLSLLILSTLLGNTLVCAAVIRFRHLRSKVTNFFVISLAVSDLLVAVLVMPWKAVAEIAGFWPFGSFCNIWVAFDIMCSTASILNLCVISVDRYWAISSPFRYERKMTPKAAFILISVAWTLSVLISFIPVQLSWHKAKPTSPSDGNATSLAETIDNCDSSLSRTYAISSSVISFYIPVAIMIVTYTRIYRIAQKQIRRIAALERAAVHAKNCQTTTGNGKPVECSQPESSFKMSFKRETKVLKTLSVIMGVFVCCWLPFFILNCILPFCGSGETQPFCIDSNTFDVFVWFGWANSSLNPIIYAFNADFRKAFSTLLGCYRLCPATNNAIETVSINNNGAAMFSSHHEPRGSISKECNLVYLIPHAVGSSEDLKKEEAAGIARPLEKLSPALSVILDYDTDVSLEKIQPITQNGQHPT
Summary of the method: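 Cells are induced with tetracycline and incubated overnight at 30 C, then loaded with calcium dye for 30 to 90 minutes at room temperature. Compound addition is followed by a 180 s read, then an EC80 dopamine addition and another 180 s read.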

[2] = Validation screen for small molecules that induce genotoxicity in human embryonic kidney (HEK293T) cells expressing luciferase-tagged ELG1 (AID 493106); conditions: luminescence; series mostly up to 46.1 µM
Summary of the method: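 Luminescence from an ELG1-luciferase fusion serves as the read-out, rising when genetic stress elevates ELG1 protein. HEK293T reporter cells (2,000 per well) received 23 nL compound, incubated 16 hr at 37 °C, then ONE-Glo for 30 min at room temperature.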

[3] = molecular target: ATPase family AAA domain-containing protein 5 (Homo sapiens) (UniProt Q96QE3); assay: Validation screen for small molecules that inhibit ELG1-dependent DNA repair in human embryonic kidney (HEK293T) cells expressing luciferase-tagged ELG1 (AID 493107); conditions: HEK293T ELG1-luciferase level, luminescence, 5-fluorouridine co-treatment, 16 h; series mostly up to 46.1 µM; also: nearly all actives have a fitted effect of over 70% in size; also: potency is read from the fitted curve at half-maximal effect
ATPase family AAA domain-containing protein 5 (Homo sapiens), sequence (Q96QE3 whole entry, looked up, the tested form may be a part): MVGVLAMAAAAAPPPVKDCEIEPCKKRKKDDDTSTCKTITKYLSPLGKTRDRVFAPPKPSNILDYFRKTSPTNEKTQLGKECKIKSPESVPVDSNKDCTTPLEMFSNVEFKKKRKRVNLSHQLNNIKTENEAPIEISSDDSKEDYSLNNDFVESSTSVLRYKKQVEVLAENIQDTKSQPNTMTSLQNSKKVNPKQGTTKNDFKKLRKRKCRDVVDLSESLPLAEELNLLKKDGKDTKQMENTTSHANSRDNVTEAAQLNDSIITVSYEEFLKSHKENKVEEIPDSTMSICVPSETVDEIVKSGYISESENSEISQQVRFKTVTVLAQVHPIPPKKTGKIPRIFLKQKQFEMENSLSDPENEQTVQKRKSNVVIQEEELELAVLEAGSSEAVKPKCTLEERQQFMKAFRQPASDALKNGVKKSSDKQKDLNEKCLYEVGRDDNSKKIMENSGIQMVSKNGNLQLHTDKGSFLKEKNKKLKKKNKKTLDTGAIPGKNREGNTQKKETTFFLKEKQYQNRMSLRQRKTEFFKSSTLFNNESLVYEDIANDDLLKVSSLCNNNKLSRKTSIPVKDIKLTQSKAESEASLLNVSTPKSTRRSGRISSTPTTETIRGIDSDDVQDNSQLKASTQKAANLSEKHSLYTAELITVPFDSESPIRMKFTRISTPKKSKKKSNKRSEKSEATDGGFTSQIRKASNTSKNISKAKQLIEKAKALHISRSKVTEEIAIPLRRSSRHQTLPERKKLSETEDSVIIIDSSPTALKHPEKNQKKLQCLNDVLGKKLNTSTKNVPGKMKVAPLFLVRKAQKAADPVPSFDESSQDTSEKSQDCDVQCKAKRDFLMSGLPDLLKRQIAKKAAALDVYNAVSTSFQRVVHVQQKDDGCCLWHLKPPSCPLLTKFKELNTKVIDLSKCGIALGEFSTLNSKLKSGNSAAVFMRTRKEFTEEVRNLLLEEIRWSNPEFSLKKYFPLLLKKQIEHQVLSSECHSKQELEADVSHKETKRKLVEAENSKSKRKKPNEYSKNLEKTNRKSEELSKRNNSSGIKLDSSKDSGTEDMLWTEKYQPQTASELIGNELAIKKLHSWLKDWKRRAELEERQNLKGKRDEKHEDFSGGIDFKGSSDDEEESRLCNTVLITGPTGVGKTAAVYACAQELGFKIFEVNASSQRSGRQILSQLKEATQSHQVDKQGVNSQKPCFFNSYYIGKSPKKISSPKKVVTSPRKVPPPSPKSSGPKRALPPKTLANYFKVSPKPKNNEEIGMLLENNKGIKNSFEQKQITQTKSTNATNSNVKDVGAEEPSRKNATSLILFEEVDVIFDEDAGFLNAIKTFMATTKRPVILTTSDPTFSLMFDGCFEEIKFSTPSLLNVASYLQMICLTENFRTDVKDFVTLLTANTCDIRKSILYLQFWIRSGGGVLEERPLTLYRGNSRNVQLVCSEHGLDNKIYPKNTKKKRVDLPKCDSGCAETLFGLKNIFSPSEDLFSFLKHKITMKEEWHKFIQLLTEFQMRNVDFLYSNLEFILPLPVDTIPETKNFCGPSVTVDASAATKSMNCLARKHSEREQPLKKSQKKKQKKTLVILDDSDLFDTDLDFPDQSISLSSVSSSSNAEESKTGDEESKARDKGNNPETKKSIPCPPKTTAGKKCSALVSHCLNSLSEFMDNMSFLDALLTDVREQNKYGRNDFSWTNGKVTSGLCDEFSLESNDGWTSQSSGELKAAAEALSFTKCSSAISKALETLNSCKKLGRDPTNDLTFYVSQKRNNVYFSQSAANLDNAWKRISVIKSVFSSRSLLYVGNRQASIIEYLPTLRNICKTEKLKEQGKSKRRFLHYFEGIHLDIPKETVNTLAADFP
Summary of the method: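 Luminescence from ONE-Glo, developed 30 min at room temperature, served as read-out of ELG1-luciferase levels. Beforehand, reporter HEK293T cells received 5-fluorouridine plus test compound for 16 hr at 37 °C.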

[4] = molecular target: Thyrotropin-releasing hormone receptor (Homo sapiens) (UniProt P34981); assay: qHTS for Small Molecule Agonists and Allosteric Enhancers of Human TRH Receptor: Validation Screen for Agonists (AID 493127;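 active = calcium activation more than 3 SD above the typical response in the agonist read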;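 also: intracellular calcium rise by fluo-8 fluorescence before TRH EC20 addition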); conditions: TRH receptor agonist cell assay; at 2 µM; stronger effect = higher value
Thyrotropin-releasing hormone receptor (Homo sapiens), sequence (P34981 whole entry, looked up): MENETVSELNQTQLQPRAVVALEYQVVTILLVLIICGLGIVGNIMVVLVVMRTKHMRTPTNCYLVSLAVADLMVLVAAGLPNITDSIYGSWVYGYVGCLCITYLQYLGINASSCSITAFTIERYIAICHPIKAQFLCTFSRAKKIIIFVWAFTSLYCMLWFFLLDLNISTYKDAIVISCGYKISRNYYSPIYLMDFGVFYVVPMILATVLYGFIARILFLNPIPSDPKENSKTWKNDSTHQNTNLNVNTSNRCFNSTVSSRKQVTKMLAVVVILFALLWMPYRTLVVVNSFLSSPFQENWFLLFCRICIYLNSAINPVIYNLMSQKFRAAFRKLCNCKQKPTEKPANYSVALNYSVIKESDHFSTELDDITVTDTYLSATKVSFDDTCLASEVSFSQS
Summary of the method: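 Cells 2000/well, 10% FCS, 18 h 33.5C/5% CO2 → fluo-8 Ca dye, RT 30 min–1.5 h → FDSS baseline 10 × 1 s → compound added → 230 cycles (1 s/cycle) agonist mode. TRH controls.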

[5] = Nrf2 qHTS screen for inhibitors: Validation (AID 493153; active = well fitted inhibition curve with a large enough effect in the main read-out, with a control signal flat, not every such curve was filed as active); conditions: A549 ARE-Fluc reporter, 18-24 h; Potency: luciferase luminescence; viability change: measured here: cytotoxicity max response; luciferase luminescence, at 46.1 µM (top of the series)
Summary of the method: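 Luminescence from an ARE-firefly luciferase reporter in A549 cells gives Nrf2 inhibition; an earlier CellTiter-Fluor fluorescent read flags cytotoxicity. Cells in 5% FBS OPTI-MEM received compound dilution series for 18-24 h at 37°C.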

[6] = qHTS for Inhibitors of Cell Surface uPA Generation: Validation Assay (AID 493164); conditions: mouse cells, plasminogen activation; series mostly up to 38.3 µM
Summary of the method: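 RAW 264.7 cells (4000/well) were plated overnight, then exposed for 18 h at 37 C, 5% CO2 to compounds in a 7-point 1:5 titration (2.45 nM–38.3 uM final). Intracellular ATP was read by ATP-Lite luminescence.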

[7] = molecular target: Galactokinase (Homo sapiens) (UniProt P51570); assay: qHTS Validation Assay for Inhibitors of Human Galactokinase (GALK) (AID 493189); conditions: purified human GALK enzyme activity, qHTS 7-point titration; series mostly up to 57.5 µM; also: potency is read from the fitted curve at half-maximal effect
Galactokinase (Homo sapiens), sequence (P51570 whole entry, looked up): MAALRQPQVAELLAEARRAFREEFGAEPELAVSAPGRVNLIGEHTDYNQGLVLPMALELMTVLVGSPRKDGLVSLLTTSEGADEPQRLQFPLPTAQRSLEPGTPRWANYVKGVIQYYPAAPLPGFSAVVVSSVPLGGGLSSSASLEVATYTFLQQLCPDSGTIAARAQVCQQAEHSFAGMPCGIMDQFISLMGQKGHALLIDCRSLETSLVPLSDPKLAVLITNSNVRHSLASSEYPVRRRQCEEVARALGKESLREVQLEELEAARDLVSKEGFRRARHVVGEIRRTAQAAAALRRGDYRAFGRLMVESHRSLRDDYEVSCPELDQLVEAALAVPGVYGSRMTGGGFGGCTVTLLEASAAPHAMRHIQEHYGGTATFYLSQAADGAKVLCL
Summary of the method: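 5 nM GALK / 100 uM galactose / 35 uM ATP, 20 mM HEPES pH8.0, 5 mM MgCl2, 60 mM NaCl, 1 mM DTT, 0.01% BSA (final). RT 1 h; Kinase-Glo Plus luminescence.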

[8] = molecular target: D(1A) dopamine receptor (Homo sapiens) (UniProt P21728); assay: HTS Assay for Allosteric Agonists of the Human D1 Dopamine Receptor: Primary Screen for Potentiators (AID 488982); conditions: HEK293 T-REx D1 inducible cells, calcium flux, kinetic fluorescence; series mostly up to 8.37 µM
Summary of the method: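 Calcium flux in an inducible, force-coupled HEK293 Trex D1 line (overnight at 30 C): agonist mode is the 180 s kinetic read after compound; potentiator mode is the following 180 s read after dopamine at EC20.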

[9] = molecular target: ATP-dependent 6-phosphofructokinase (Trypanosoma brucei brucei) (UniProt O15648); assay: qHTS Assay to Find Inhibitors of T. brucei phosphofructokinase: hit validation (AID 492961);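 also: luminescence reports ADP formed as PFK phosphorylates fructose-6-phosphate with ATP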; conditions: T. brucei PFK, ADP-Glo luminescence; series mostly up to 51.4 µM
ATP-dependent 6-phosphofructokinase (Trypanosoma brucei brucei), sequence (O15648 whole entry, looked up): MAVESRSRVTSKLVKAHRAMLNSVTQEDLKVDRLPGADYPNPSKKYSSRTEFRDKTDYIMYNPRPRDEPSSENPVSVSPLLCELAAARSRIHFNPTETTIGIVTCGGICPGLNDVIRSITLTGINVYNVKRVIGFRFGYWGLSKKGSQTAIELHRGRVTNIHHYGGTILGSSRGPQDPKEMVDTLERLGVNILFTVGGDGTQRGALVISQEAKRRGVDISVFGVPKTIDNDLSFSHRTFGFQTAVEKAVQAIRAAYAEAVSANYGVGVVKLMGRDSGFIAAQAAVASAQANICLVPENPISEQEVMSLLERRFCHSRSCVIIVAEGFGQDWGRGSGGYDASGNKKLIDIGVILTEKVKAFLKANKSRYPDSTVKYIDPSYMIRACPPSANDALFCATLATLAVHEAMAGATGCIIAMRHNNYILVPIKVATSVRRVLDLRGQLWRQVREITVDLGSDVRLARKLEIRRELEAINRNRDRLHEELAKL
Summary of the method: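 ADP-Glo luminescence read-out of ADP formed by 1.25 nM PFK from 0.1 mM ATP and 0.5 mM F6P (TEA pH 8.0, 45 min, RT). Compounds titrated; activity normalized to no-enzyme and full-enzyme controls.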

Compound	Potency [1]	Potency [2]	Potency [3]	activation [4]	Potency [5]	viability change [5]	outcome [6]	Potency [7]	Potency [8]	outcome [9]
COC(=O)c1c(C)[nH]c(C)c1C(=O)c1ccccc1Cc1ccccc1	inactive	inactive	inactive	7.25% (inactive)	inactive	-8.95%	inactive	inactive		
C[C@@H](CN1CCC(Cc2ccccc2)CC1)[C@@H](O)c1ccc(O)cc1	14.1 µM (active)	inactive	inactive	2.75% (inactive)	inactive	8.45%	inactive	inactive		
COc1cc2nc(N3CCN(C(=O)OCc4ccccc4)C(C(=O)NC(C)(C)C)C3)nc(N)c2cc1OC (centres undefined)	inactive	inactive		-3.06% (inactive)	inactive	-20.4%	inactive	inactive		
COC1=C(OC)C(=O)c2ccccc2C1=O	inactive	inactive	inactive	0.688% (inactive)			inactive	inactive		
CN1CCc2cccc3c2C1Cc1ccc(O)c(O)c1-3 (centres undefined)				0.125% (inactive)	inactive	0.0644%	inactive	inactive	inactive	
O=C(O)/C=C/C(O)c1ccc(Cl)cc1 (centres undefined)	inactive	inactive	inactive	0.125% (inactive)	inactive	2.66%	inactive	inactive		inactive
CC(=O)N[C@H](C(=O)O)C(C)(C)SN=O	inactive	inactive	inactive	0.812% (inactive)	inactive	-5%	inactive	inactive		
NC(CCCP(=O)(O)O)C(=O)O (centres undefined)	inactive	inactive	inactive	0.562% (inactive)	inactive	3.42%	inactive	inactive		
CC(C)NC[C@@H](O)c1ccc(O)c(O)c1	inactive	inactive	inactive		inactive	0.444%	inactive			
NC[C@@H]1O[C@H](C23CC4CC(CC(C4)C2)C3)Cc2c1ccc(O)c2O				8.12% (inactive)	inactive	3.16%	inactive	inactive	inactive	
CCOC(=O)N1CCN(/[N+]([O-])=N/Oc2ccc([N+](=O)[O-])cc2[N+](=O)[O-])CC1							inactive		inactive	
O=Nc1ccc2oc(=O)ccc2c1	inactive	inactive	inactive	-0.5% (inactive)	inactive	1.8%	inactive	inactive		
O=C(c1ccc(Cl)cc1)N1CCN(c2ccc([N+](=O)[O-])c3ncccc23)CC1	inactive	inactive	20.6 µM (active)				inactive			
N[C@@H](CC(=O)O)C(=O)O	inactive	inactive	inactive	1.19% (inactive)	inactive	-0.666%	inactive	inactive		
CC(=O)/C=C1\C(=O)N(C)c2ccccc21	10 µM (active)	inactive	inactive		inactive	-4.33%	inactive			
C[N+](C)(CCCCCC[N+](C)(C)CCCN1C(=O)c2cccc3cccc(c23)C1=O)CCCN1C(=O)c2cccc3cccc(c23)C1=O	inactive	inactive	inactive	-0.188% (inactive)	inactive	-2.29%	inactive	inactive		
O=P(O)(O)C(Cl)(Cl)P(=O)(O)O	inactive	inactive	inactive		inactive	4.97%	inactive			

Compound	Potency [1]	Potency [2]	Potency [3]	activation [4]	Potency [5]	viability change [5]	outcome [6]	Potency [7]	Potency [8]	outcome [9]
C[N+](C)(C)CCOP(=O)(O)OP(=O)([O-])OC[C@H]1O[C@@H](n2ccc(N)nc2=O)[C@H](O)[C@@H]1O	inactive	inactive	inactive		inactive	2.92%	inactive			
Oc1cc2c(cc1O)CN(C(=S)NCCc1ccc(Cl)cc1)CCC2	2 µM (active)	inactive		2.62% (inactive)	inactive	-1.93%	inactive	inactive		
Cn1c(=O)c2[nH]c(-c3ccccc3)nc2n(C)c1=O	inactive	inactive	inactive	0.875% (inactive)			inactive	inactive		
O=C(O)CC[C@@H](C(=O)O)N1C(=O)c2ccccc2C1=O	inactive	inactive	inactive	0.125% (inactive)	inactive	9.01%	inactive	inactive		
CO/N=C(\C(=O)N[C@@H]1C(=O)N2C(C(=O)O)=C(COC(C)=O)CS[C@H]12)c1csc(N)n1	inactive	inactive	inactive		inactive	-5.9%	inactive			
CN1C2CC(OC(=O)[C@H](CO)c3ccccc3)CC1C1OC12 (some centres undefined)	inactive	inactive	inactive		inactive	-8.53%	inactive			
Cn1cc(C2=C(c3ccc(Cl)cc3Cl)C(=O)NC2=O)c2ccccc21	inactive	inactive		29.6% (inactive)	inactive	-10.9%	inactive	inactive		
CCC1C(=O)OCC1Cc1cncn1C (centres undefined)	inactive	inactive	inactive		inactive	6.63% and 6.13%	inactive			inactive
CCOC(=O)C1=C(C)NC(C)=C(C(=O)OCC)C1c1c(F)c(F)c(F)c(F)c1F							inactive		inactive	
CCCCCCCC/C=C\CCCCCCCC(=O)NCCO				1.25% (inactive)	inactive	1.03%	inactive	inactive	inactive	
O=C1C(SCCO)=C(SCCO)C(=O)c2ccccc21	11.2 µM (active)	inactive		-3.25% (inactive)			inactive	25.1 µM (active)		
CN1CCC[C@H]1c1cccnc1	inactive	inactive	inactive	0.5% (inactive)	inactive	-3.72%	inactive	inactive		
CCCCC/C=C\CC(O)/C=C/c1cccc(CC(O)CCCCO)n1 (centres undefined)	inactive	inactive	inactive	-2.94% (inactive)	inactive	-0.641%	inactive	inactive		
Oc1ccccc1O	inactive	inactive	inactive	0.375% (inactive)			inactive	inactive		
Nc1ncnc2c1ncn2[C@@H]1O[C@H](COP(=O)(O)CP(=O)(O)OP(=O)(O)O)[C@@H](O)[C@H]1O	inactive	inactive	inactive		inactive	-5.53%	inactive			
NC(=S)c1ccc[n+]([C@@H]2O[C@@H](COP(=O)([O-])OP(=O)(O)OC[C@H]3O[C@@H](n4cnc5c(N)ncnc54)[C@H](OP(=O)(O)O)[C@@H]3O)C(O)C2O)c1 (some centres undefined)	inactive	inactive	inactive		inactive	-6.67%	inactive			
